This is part of a sample that, as a whole, favours compounds with a hit. Of some 79,000 tested, about 15% had one in any assay. A number with no mark means an inactive call. Rule as the data show it: active = growth inhibition above about 70%; inactive = the rest. Where a SMILES comes first, the peptide text is derived from it. [ ]: non-standard residue; d: D form. The star is where a group is joined. Cbz = O=C(OCc1ccccc1)*; Nva = CCC[CH](N)C(=O)O
assay: NCI Yeast Anticancer Drug Screen. Data for the bub3 strain (AID 167); conditions: S. cerevisiae bub3 mutant strain, at 50.0 µM, active compounds read high
How it was run: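 Whole-cell yeast assay. The mutant strain was incubated with compounds, and growth inhibition was determined by comparison with vehicle-treated cells.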

Row | SMILES | growth inhibition [%]
1 | CCCCCCCCCOc1ccc2ccccc2c1 | -15.2
2 | CCCC(NC(=O)OCc1ccccc1)C(=O)NC(C(=O)O)C(C)CC (stereo not given) (Cbz-[Nva]-Ile-OH; configuration not given here) | 4.55
3 | Cc1ccccc1N1C(=O)[N+]2(CCCCC2)N=C1[O-] | -3.9
4 | CCC([NH-])(CC)C[NH-].[Cl][Pt+2][Cl] | -14.1
5 | O=c1[nH]c(=O)n(C2CC(O)C(CO)O2)cc1OCC1CCCCC1 (stereo not given) | -14.4
6 | CN(C)NC(=O)CC#N | -6
7 | COC(=N)c1ncn(Cc2ccccc2)c1N | -7.35
8 | COC(=O)C1=C(C(=O)OC)SC(=C2C3=C(SC(C(=O)OC)=C(C(=O)OC)S3)c3ccccc32)S1 | -4.6
9 | Cc1ccc(-c2c(C#N)c(-c3ccc(Cl)cc3)c(C#N)c(=O)n2NS(=O)(=O)c2ccc(C)cc2)cc1 | 15.7
10 | CC12CCCCC1C(C(C)(C)OC(=O)c1ccc([N+](=O)[O-])cc1)CC2 (stereo not given) | 12.6
11 | Ic1ccccc1 | -45.8
12 | O=C/C=C/c1ccc2c(c1)OC(CO)C(c1ccc(O)c(O)c1)O2 (stereo not given) | 9.7
13 | Cc1c(Cl)ccc2c1NC(=O)C2(O)CC(=O)c1ccccc1 (stereo not given) | -18.8
14 | CCOC(=O)/C(C#N)=C/Nc1ccncc1 | 4.25
15 | COC(=O)C1CN=CN1CCc1ccccc1 (stereo not given) | 2.5
16 | Cc1nc(C)c(N2CCN(S(N)(=O)=O)CC2)c(=O)[nH]1 | 3.4
17 | NS(=O)(=O)c1cc(C(=O)O)c(O)c2ccccc12 | 6.6
18 | COC(=O)c1cc(C)nc(Cl)c1C(=O)O | -2.05
19 | COc1ccccc1CO | 13.8
20 | COc1cc2c(c(Cl)c1O)C(=O)OC2 | -6.8

Row | SMILES | growth inhibition [%]
21 | COC(=O)[C@@]12C(=O)N[C@@H](Cc3ccccc3)[C@@H]1[C@H](C)C(C)=C[C@@H]2CO | -32.2
22 | Cc1c(N=Nc2cccc(F)c2)c(-c2ccccc2)nn1C(=S)S | 26.8
23 | CC(O)COc1ccc(C(C)(C)C)cc1 (stereo not given) | 10.8
24 | CC(=O)CC(=O)N1CCCCCCC1 | -23.2
25 | O=C(Nc1ccc(Cl)cc1)Oc1ccc(Br)cc1Br | -2.7
26 | O=C(c1ccc(F)cc1)c1ccc2ccccc2c1 | 2
27 | CCc1ccccc1NC(=O)Sc1cccc(C)c1 | 23
28 | COc1ccc2[nH]c3c(C)c4c(c(C)c3c2c1)CN(C)CC4 | -7.6
29 | CCOCCOCCOCOCCOCCOCC | 25.9
30 | CC(=O)c1cccc(F)c1C(C)c1ccc2ccccc2c1 (stereo not given) | 15.4
31 | NC1=Nc2ccccc2Sc2nncn21 | 0.1
32 | Cc1c(C(=O)CC(=O)C(=O)NC2C3CC4CC(C3)CC2C4)[n+](=O)c2ccccc2n1[O-] (stereo not given) | -9.8
33 | O[C@@H]1C=C(c2ccccc2)[C@H](c2ccccc2)C1 | -19.8
34 | O=C(Cc1nc2ccccc2o1)C(=O)Nc1ccc(Cl)cc1Cl | -15.7
35 | CCOC(=O)c1cnc(C)nc1Nc1ccccc1 | 0.9
36 | N#Cc1nc(NC(=O)c2ccccc2C(=O)O)c(C#N)[nH]1 | -8.85
37 | O=C(NCCS(=O)(=O)N1C(=O)C2CCCN2C(=O)[C@@H]1Cc1ccccc1)OCc1ccccc1 (stereo not given in full) | 5.8
38 | O=[N+]([O-])c1ccc(N=Cc2ccccc2)cc1 | 16.5
39 | NNC(=O)COc1ccc(Br)cc1Br | 3.8
40 | Cc1cc2c(cc1C)NC(=O)CC(=O)N2 | -18.7

assay: NCI Yeast Anticancer Drug Screen. Data for the mlh1 rad18 strain (AID 175); conditions: S. cerevisiae mlh1 rad18 strain growth inhibition; at 50.0 µM; active compounds read high
How it was run: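 Inhibition values reflect reduced growth of mutant yeast versus vehicle-treated controls following compound exposure; the mutations affect DNA damage repair.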

Row | SMILES | growth inhibition [%]
41 | CCCCCCCCCOc1ccc2ccccc2c1 | -4.5
42 | CCCC(NC(=O)OCc1ccccc1)C(=O)NC(C(=O)O)C(C)CC (stereo not given) (Cbz-[Nva]-Ile-OH; configuration not given here) | 9.6
43 | Cc1ccccc1N1C(=O)[N+]2(CCCCC2)N=C1[O-] | -12.6
44 | CCC([NH-])(CC)C[NH-].[Cl][Pt+2][Cl] | -44.6
45 | O=c1[nH]c(=O)n(C2CC(O)C(CO)O2)cc1OCC1CCCCC1 (stereo not given) | -19.9
46 | CN(C)NC(=O)CC#N | 2.75
47 | COC(=N)c1ncn(Cc2ccccc2)c1N | -37.3
48 | COC(=O)C1=C(C(=O)OC)SC(=C2C3=C(SC(C(=O)OC)=C(C(=O)OC)S3)c3ccccc32)S1 | 21.2
49 | Cc1ccc(-c2c(C#N)c(-c3ccc(Cl)cc3)c(C#N)c(=O)n2NS(=O)(=O)c2ccc(C)cc2)cc1 | 13.2
50 | CC12CCCCC1C(C(C)(C)OC(=O)c1ccc([N+](=O)[O-])cc1)CC2 (stereo not given) | 21.1
51 | Ic1ccccc1 | -65.7
52 | O=C/C=C/c1ccc2c(c1)OC(CO)C(c1ccc(O)c(O)c1)O2 (stereo not given) | 3.2
53 | Cc1c(Cl)ccc2c1NC(=O)C2(O)CC(=O)c1ccccc1 (stereo not given) | 30.3
54 | CCOC(=O)/C(C#N)=C/Nc1ccncc1 | 16
55 | COC(=O)C1CN=CN1CCc1ccccc1 (stereo not given) | 45.8
56 | Cc1nc(C)c(N2CCN(S(N)(=O)=O)CC2)c(=O)[nH]1 | -21.8
57 | NS(=O)(=O)c1cc(C(=O)O)c(O)c2ccccc12 | 15.6
58 | COC(=O)c1cc(C)nc(Cl)c1C(=O)O | -5.9
59 | COc1ccccc1CO | -1.15
60 | COc1cc2c(c(Cl)c1O)C(=O)OC2 | 17.4

Row | SMILES | growth inhibition [%]
61 | COC(=O)[C@@]12C(=O)N[C@@H](Cc3ccccc3)[C@@H]1[C@H](C)C(C)=C[C@@H]2CO | -24.3
62 | Cc1c(N=Nc2cccc(F)c2)c(-c2ccccc2)nn1C(=S)S | 16.7
63 | CC(O)COc1ccc(C(C)(C)C)cc1 (stereo not given) | 2.6
64 | CC(=O)CC(=O)N1CCCCCCC1 | -34.2
65 | O=C(Nc1ccc(Cl)cc1)Oc1ccc(Br)cc1Br | 13.2
66 | O=C(c1ccc(F)cc1)c1ccc2ccccc2c1 | 5
67 | CCc1ccccc1NC(=O)Sc1cccc(C)c1 | -28.9
68 | COc1ccc2[nH]c3c(C)c4c(c(C)c3c2c1)CN(C)CC4 | -5.85
69 | CCOCCOCCOCOCCOCCOCC | -4
70 | CC(=O)c1cccc(F)c1C(C)c1ccc2ccccc2c1 (stereo not given) | 1.65
71 | NC1=Nc2ccccc2Sc2nncn21 | -4.35
72 | Cc1c(C(=O)CC(=O)C(=O)NC2C3CC4CC(C3)CC2C4)[n+](=O)c2ccccc2n1[O-] (stereo not given) | -20.4
73 | O[C@@H]1C=C(c2ccccc2)[C@H](c2ccccc2)C1 | -1.15
74 | O=C(Cc1nc2ccccc2o1)C(=O)Nc1ccc(Cl)cc1Cl | 16.2
75 | CCOC(=O)c1cnc(C)nc1Nc1ccccc1 | -23.7
76 | N#Cc1nc(NC(=O)c2ccccc2C(=O)O)c(C#N)[nH]1 | -29.3
77 | O=C(NCCS(=O)(=O)N1C(=O)C2CCCN2C(=O)[C@@H]1Cc1ccccc1)OCc1ccccc1 (stereo not given in full) | 26.1
78 | O=[N+]([O-])c1ccc(N=Cc2ccccc2)cc1 | 5.8
79 | NNC(=O)COc1ccc(Br)cc1Br | -1.25
80 | Cc1cc2c(cc1C)NC(=O)CC(=O)N2 | 14.4
